Test results from PubChem BioAssay (NCI).
The panel holds about 83,000 compounds, 20% with a hit somewhere; the sample as a whole holds those more often.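 A percent growth of 40 corresponds to 60% growth inhibition; 0 means no net growth; -100 means all cells died. Active threshold: below 10.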 Values without a mark were called inactive. Activity calls are given as the source filed them.

System: HL-60(TB) leukemia
Assay: NCI-60 one-dose screen, 48 h (100 = growth as untreated, 0 = no growth, -100 = all killed)
Details: 10 µM unless noted

Question: With `O=S(=O)(Nc1ccccc1Cl)c1ccc(-c2cnc(C3CC3)o2)cc1` as the molecule, how does the growth read?
Answer: The growth was 7.9% (active).

Question: With `O=C(NC1CCOCC1)c1ccc2c(c1)CN(c1ncc(Cc3cccc(-n4cccn4)c3)s1)CC2` as the molecule, how does the growth read?
Answer: Its growth is 68.7%.

Question: With `ClCc1cccc2c(CCl)cccc12` as the molecule, how does the growth read?
Answer: Its growth is 48.2%.

Question: How did the growth turn out when `COc1ccccc1N1CCN(C(CNS(=O)(=O)c2ccc(Cl)cc2)c2cccnc2)CC1` (stereo not given) was run?
Answer: The growth was 66.1%.

Question: For `O=C(CSc1nc(-c2ccccc2)cc(=O)[nH]1)Nc1nc(-c2ccccc2)cs1`, which growth is on record?
Answer: The growth was 95.7%.

Question: Which growth does the source give for `CC(=O)OCC1CCC(COC(C)=O)CC1` (stereo not given) here?
Answer: Its growth is 85.5%.

Question: How did the growth turn out when `COc1ccc2cc(C3=CC(=O)CCC3)ccc2c1` was run?
Answer: Its growth is 89.7%.

Question: Which growth does the source give for `Cc1ccc(C=C2C(=O)NC(=O)NC2=O)cc1` here?
Answer: Its growth is 101%.

Question: Which growth does the source give for `O[C@@H]1CO[C@H]2[C@@H]1OC[C@@H]2O` here?
Answer: The growth was 98%.

Question: With `N=C(N)c1ccc(-c2ccc(-c3ccc(F)cc3)s2)cc1` as the molecule, how does the growth read?
Answer: Its growth is -56.1% (active).

Question: For `Nc1ncc(-c2ccc3ncnc(Nc4cncc(Cl)c4)c3c2)cn1`, which growth is on record?
Answer: Its growth is 92.5%.

Question: How did the growth turn out when `Cc1ccc(C[P+](c2ccccc2)(c2ccccc2)c2ccccc2)cc1` was run?
Answer: Its growth is -63.4% (active).

Question: How did the growth turn out when `O=C(Nc1ccccc1Cl)c1c[nH]c(=O)c(-c2ccc(N3CCCOC4(CC4)C3)cc2)c1` was run?
Answer: The growth was 28.3%.

Question: `Cc1cc2c(C(C)C)c(O)c(O)c(C=NCc3ccoc3)c2c(O)c1-c1c(C)cc2c(C(C)C)c(O)c(O)c(C=NCc3ccco3)c2c1O` was tested. Which growth did it give?
Answer: Its growth is 9.25% (active).

Question: How did the growth turn out when `CC1(C)C(=O)/C(=C\c2ccco2)C[C@]2(C)[C@H]3CC[C@@H]4[C@@H](C(=O)/C=C/c5ccco5)CC[C@@]4(C)[C@]3(C)CC[C@@H]12` was run?
Answer: The growth was 81.6%.
